Experiments:
[1] = target: Mitogen-activated protein kinase 3 (Homo sapiens) (UniProt P27361); details: at 1 µM;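 also: values are mean percent inhibition of MAPK3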
[2] = target: SRSF protein kinase 3 (Homo sapiens) (UniProt Q9UPE1); details: at 0.1 µM
[3] = target: SRSF protein kinase 3 (Homo sapiens) (UniProt Q9UPE1); details: at 1 µM
[4] = target: Mitogen-activated protein kinase 14 (Homo sapiens) (UniProt Q16539); details: at 0.1 µM
[5] = target: Mitogen-activated protein kinase 14 (Homo sapiens) (UniProt Q16539); details: at 1 µM
[6] = target: Mitogen-activated protein kinase 11 (Homo sapiens) (UniProt Q15759); details: at 0.1 µM
Chain of Mitogen-activated protein kinase 11 (Homo sapiens) (Q15759 whole entry): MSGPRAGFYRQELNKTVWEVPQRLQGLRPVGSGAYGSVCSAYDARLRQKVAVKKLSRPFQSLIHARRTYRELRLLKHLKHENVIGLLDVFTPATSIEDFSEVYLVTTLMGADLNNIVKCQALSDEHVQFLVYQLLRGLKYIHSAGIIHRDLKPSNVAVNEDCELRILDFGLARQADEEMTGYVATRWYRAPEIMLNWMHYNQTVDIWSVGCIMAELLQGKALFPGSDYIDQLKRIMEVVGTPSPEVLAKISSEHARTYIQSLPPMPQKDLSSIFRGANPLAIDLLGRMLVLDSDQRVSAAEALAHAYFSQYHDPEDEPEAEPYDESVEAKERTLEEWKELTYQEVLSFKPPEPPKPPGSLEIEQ

[7] = target: Mitogen-activated protein kinase 11 (Homo sapiens) (UniProt Q15759); details: at 1 µM
[8] = target: T1, Mitogen-activated protein kinase 13 (Homo sapiens) (UniProt O15264); details: at 0.1 µM
T1 sequence (whole entry): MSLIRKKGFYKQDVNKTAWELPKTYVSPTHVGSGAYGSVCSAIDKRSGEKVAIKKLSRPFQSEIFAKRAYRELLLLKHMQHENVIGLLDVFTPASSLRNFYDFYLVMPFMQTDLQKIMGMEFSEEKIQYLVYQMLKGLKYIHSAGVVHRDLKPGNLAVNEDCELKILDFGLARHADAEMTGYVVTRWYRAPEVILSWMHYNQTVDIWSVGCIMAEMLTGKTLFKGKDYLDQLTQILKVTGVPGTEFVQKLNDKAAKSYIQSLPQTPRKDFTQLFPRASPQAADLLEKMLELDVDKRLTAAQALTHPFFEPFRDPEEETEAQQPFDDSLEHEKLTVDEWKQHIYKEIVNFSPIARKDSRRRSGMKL

[9] = target: T1, Mitogen-activated protein kinase 13 (Homo sapiens); details: at 1 µM
[10] = target: T2, Mitogen-activated protein kinase 12 (Homo sapiens) (UniProt P53778); details: at 0.1 µM
T2 sequence (whole entry): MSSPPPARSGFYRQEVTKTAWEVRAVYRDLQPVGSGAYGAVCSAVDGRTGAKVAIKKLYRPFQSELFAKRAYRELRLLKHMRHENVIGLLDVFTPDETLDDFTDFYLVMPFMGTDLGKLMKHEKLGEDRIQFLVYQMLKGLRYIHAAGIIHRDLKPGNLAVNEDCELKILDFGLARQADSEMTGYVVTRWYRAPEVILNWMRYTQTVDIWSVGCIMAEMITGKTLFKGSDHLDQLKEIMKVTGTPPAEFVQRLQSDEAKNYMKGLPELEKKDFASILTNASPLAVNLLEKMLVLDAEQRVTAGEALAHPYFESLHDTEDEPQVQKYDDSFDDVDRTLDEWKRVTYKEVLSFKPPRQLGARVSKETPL

Chain of Mitogen-activated protein kinase 3 (Homo sapiens) (P27361 whole entry): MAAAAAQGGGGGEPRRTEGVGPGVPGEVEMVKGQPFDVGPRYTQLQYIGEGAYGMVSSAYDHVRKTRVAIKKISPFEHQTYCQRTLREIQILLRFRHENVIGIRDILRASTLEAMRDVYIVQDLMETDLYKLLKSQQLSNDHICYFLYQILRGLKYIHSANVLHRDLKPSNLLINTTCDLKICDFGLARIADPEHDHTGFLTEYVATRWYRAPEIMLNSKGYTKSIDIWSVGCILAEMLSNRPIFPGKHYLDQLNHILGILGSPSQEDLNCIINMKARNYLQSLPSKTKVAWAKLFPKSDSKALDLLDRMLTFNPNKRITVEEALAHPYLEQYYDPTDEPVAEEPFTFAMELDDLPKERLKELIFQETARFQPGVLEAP
Chain of SRSF protein kinase 3 (Homo sapiens) (Q9UPE1 whole entry): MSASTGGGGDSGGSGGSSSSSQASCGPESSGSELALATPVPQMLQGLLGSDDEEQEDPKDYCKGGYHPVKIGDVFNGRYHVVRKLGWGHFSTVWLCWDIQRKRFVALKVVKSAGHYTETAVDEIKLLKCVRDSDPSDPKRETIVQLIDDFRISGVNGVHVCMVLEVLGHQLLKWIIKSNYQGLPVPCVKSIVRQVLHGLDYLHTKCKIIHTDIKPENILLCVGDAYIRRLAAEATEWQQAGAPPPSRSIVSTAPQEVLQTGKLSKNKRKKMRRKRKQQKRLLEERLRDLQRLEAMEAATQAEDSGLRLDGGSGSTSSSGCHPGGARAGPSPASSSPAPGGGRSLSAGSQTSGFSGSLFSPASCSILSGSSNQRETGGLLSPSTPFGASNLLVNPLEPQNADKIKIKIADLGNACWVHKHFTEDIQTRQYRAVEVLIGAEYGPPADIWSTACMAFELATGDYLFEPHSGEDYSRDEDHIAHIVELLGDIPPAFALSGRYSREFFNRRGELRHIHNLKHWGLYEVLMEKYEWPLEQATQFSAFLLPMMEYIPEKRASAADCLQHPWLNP
Chain of Mitogen-activated protein kinase 14 (Homo sapiens) (Q16539 whole entry): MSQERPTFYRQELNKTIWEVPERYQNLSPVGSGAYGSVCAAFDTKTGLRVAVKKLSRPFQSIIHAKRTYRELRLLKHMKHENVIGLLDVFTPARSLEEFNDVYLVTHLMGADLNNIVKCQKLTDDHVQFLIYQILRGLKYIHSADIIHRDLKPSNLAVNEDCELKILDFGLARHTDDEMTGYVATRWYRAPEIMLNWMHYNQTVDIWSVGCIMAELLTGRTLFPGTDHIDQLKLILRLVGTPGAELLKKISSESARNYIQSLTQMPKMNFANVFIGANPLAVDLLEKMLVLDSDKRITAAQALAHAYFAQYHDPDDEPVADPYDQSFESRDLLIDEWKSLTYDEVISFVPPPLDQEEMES

Compound	inhibition [1] [%]	inhibition [2] [%]	inhibition [3] [%]	inhibition [4] [%]	inhibition [5] [%]	inhibition [6] [%]	inhibition [7] [%]	inhibition [8] [%]	inhibition [9] [%]	inhibition [10] [%]
CCn1cc(-c2ccnc3[nH]ccc23)c(-c2cccc(NC(=O)Nc3ccc(OCc4ccccc4)cc3)c2)n1	0.79	-1.98	-1.89	0.81	1.53	5.07	3.29	-0.53	-2.06	-1.09
CC1=C(C(=O)Nc2cc(Cl)c3[nH]ncc3c2)C(c2ccc(C(F)(F)F)cc2)CC(=O)N1 (stereo not given)	21.8	-1.32	-2.71	-3.41	6.81	1.37	2.31	0.32	4.12	2.56
CCCN(CCS(C)(=O)=O)Cc1ccc(-c2ccc3ncnc(Nc4ccc(OCc5cccc(F)c5)c(Cl)c4)c3c2)o1	2.62	-1.91	-0.61	10.4	4.25	0.78	0.65	4.35	2.64	0.9
COC(=O)Nc1nc2ccc(S(=O)(=O)c3ccc(NC(=O)Nc4cc(C(F)(F)F)ccc4F)cc3)cc2[nH]1	3.32	-1.38	-1.81	3.23	8.81	8.26	8.9	1.33	2.66	1.77
c1ccc(COc2ccc(Nc3ncnc4ccc(-c5ccco5)cc34)cc2)cc1	1.18	-1.34	-0.68	2.18	2.81	1.43	0.27	0.6	-0.53	0.76
O=S(=O)(CCNCc1ccc(-c2ccc3ncnc(Nc4ccc(OCc5cccc(F)c5)c(Cl)c4)c3c2)o1)c1ccccc1	6	-1.7	3.71	16.1	14	6.03	6.99	6.05	5.53	3.55
COc1ccc(CNC(=O)c2ccc(-c3cc(-c4nnc(C)o4)ccc3C)cc2)cc1	1.53	2.42	6.02	19.4	66.6	10.1	46.3	1.25	2.3	0.94
COc1cc(N2CCN(C(C)C)CC2)ccc1Nc1nc(Nc2ccc(F)cc2C(N)=O)c2cc[nH]c2n1	5.68	4.97	4.84	4.36	8.96	1.51	9.48	0.06	2.28	0.86
O=C(O[C@H]1CN[C@H](C#Cc2cc3ncnc(Nc4ccc(Cc5ccccc5)cc4)c3s2)C1)N1CCOCC1	2.11	-2.44	-1.14	4.54	2.37	0.92	4.95	2.02	0.36	1.75
COc1cccc(-c2c[nH]c3c(N/N=C/c4ccncc4)ncnc23)c1	6.39	1.36	1.67	7.04	13.3	2.44	7.25	6.19	38.2	1.88
CNC(=O)c1cccc(C#Cc2cncnc2Nc2ccc(OCc3cccc(F)c3)c(Cl)c2)c1	0.63	-4.28	-0.55	-0.67	3.2	1.64	1.73	-0.77	-0.49	0.07
CC(=O)NCc1cccc(C#Cc2cncnc2Nc2ccc(OCc3cccc(F)c3)c(Cl)c2)c1	2.72	-1.32	-1.8	1.05	-0.7	1.26	-0.84	-3.33	0.78	0.11
Nc1ncc(-c2cccc(S(N)(=O)=O)c2)c2scc(-c3ccc(F)c(Cl)c3)c12	5.48	-1.03	0.1	13.9	55.9	21.8	62.3	3.01	1.94	2.88
CCOc1ccc2c(-c3ccnc(Nc4cccc(C(F)(F)F)c4)n3)cnn2n1	2.69	-2.63	1.62	3.75	1.48	5.24	2.69	1.99	0.75	0.81
CN1CCC(n2cnc(-c3ccc(F)cc3)c2-c2ccnc(Nc3ccccc3)n2)CC1	6.33	0.1	-0.07	84.1	90.8	50.7	81.4	3.08	22.5	3.56
CCn1c(-c2nonc2N)nc2cnc(Oc3cccc(NC(=O)c4ccc(N(C)C)cc4)c3)cc21	1.36	-1.98	-3.41	-0.32	8.29	1.19	1.94	-1.13	2.57	0.02
c1ccc(-c2nc3n(c2-c2ccc4c(c2)OCO4)CCC3)nc1	2.21	-1.69	-1.14	4.21	13.4	0.27	2.77	1.49	2.52	1.78

Compound	inhibition [1] [%]	inhibition [2] [%]	inhibition [3] [%]	inhibition [4] [%]	inhibition [5] [%]	inhibition [6] [%]	inhibition [7] [%]	inhibition [8] [%]	inhibition [9] [%]	inhibition [10] [%]
CS(=O)(=O)CCNCc1coc(-c2ccc3ncnc(Nc4ccc(OCc5ccccc5)cc4)c3c2)c1	4.16	0.59	-0.06	3.52	5.25	1.13	5.1	1.6	1.56	1.93
COc1ccc(-c2cc3c(N)ncnc3o2)cc1	-1.51	-0.13	-0.8	-1.46	0.41	-1.4	-0.96	-2.33	-2.56	-1.44
CS(=O)(=O)CCNCc1ccc(-c2ccc3ncnc(Nc4ccc(OCc5ccccc5)c(C(F)(F)F)c4)c3c2)o1	3.07	-3	-1.24	5.55	2.96	4.3	5.41	3.67	2.13	2.6
CCn1c(-c2nonc2N)nc2c(C#CC(C)(C)O)ncc(OC3CCNCC3)c21	4.59	2.87	-1.64	8.8	11.3	1.59	7.19	1.55	2.9	2.41
CCn1c(-c2nonc2N)nc2c(C#CC(C)(C)O)nc(OC[C@H](N)c3ccccc3)cc21	2.26	3.21	-2.11	4.73	7.11	3.41	4.89	1.8	1.9	2.38
Cc1cccc(Nc2ncc(-c3ccccc3)o2)c1	3.87	3.41	-1.61	5.91	6.59	3.23	6.62	1.76	2.94	2.73
O=C(Nc1n[nH]c2cc(-c3ccc(F)cc3)ccc12)C1CC1	0.11	-0.27	0.1	3.02	7.71	3.42	7.25	2.38	4.36	2.05
Fc1ccc(-c2nn3ccccc3c2-c2ccncc2)cc1	0.82	-2.15	1.26	41.4	81.2	7.33	38.7	-0.3	0.46	1.66
CN(C)CCOc1ccc(-c2nc(-c3ccncc3)c(-c3ccc4c(c3)CC/C4=N\O)[nH]2)cc1	3.36	1.13	1.14	3.87	15.9	2.37	6.69	0.98	4.84	1.54
FC(F)(F)c1cccc(-c2nn3ncccc3c2-c2ccnc(Nc3ccc4c(c3)OCCO4)n2)c1	2.04	-0.87	-0.58	30	73.7	14.1	52.2	0.07	3.46	3.07
CCCN1CCC(c2ccc(Nc3nc(Nc4cc(F)ccc4C(N)=O)c4cc[nH]c4n3)c(OC)c2)CC1	13.1	0.67	25.4	1.69	11.7	6.28	14.3	0.03	5.13	1.44
Cc1ccc2c(-c3ccnc(Nc4ccccc4)n3)c(-c3ccc(F)cc3)nn2n1	14.5	1.07	1.53	71	88.5	34.1	73.3	-0.61	5.7	0.48
CNC(=O)c1cc(-c2ccc(F)cc2)cc(-c2ccc(S(=O)(=O)N3CCCC3)cc2)c1N	1.92	-1.6	-0.52	4.95	4.5	1.39	3.19	3.39	2.91	2.77
CCNC(=O)O[C@H]1CN[C@H](C#Cc2cc3ncnc(Nc4ccc(OCc5cccc(F)c5)c(Cl)c4)c3s2)C1	1.29	1.52	0.88	1.94	5.4	4.81	-1.11	1.7	2.64	-0.39
COc1ccc(-c2nn3ncccc3c2-c2ccnc(Nc3ccc4c(c3)OCCO4)n2)cc1	1.27	-1.29	-0.23	68.9	87	48.6	75.4	0.57	-1.08	0.47
COc1ccc(-c2cc(-c3c[nH]nc3-c3ccccn3)ccn2)cc1	8.82	-0.83	0.75	7.92	37.2	4.7	14.1	2.12	4.1	4.31
N#Cc1c(NC(=O)c2ccc(F)cc2)sc2c1CCCC2	-0.36	-1.54	0.88	-0.55	3.42	1.36	-0.91	-0.62	0.84	0.35

From ChEMBL document CHEMBL1961873, “Compounds: GSK PKIS; Assays: Nanosyn kinase panel” (2012)
